Source: PubChem BioAssay (several laboratories)
An excerpt weighted towards active compounds, which were near 2.2% of everything screened.
NLRP3 yeast inh: blocks the NALP3 inflammasome reconstituted in yeast. 330,000 compounds, 0.39% hits. Yeast reconstituted NLRP3/ASC/caspase-1, beta-gal luminescence, 24 h. AID 2825. inhibition, % at 10 µM;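 active = inhibition of 50% or more; inactive = inhibition below 50%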;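 note: plate controls were induced DMSO wells for no effect and uninduced yeast grown without galactose for full effect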
EBNA-1 inhibitor: blocks EBNA-1 binding to DNA. EBNA-1 DNA binding, fluorescence polarization. inhibition, % at 14.8 µM. 300,000 compounds, 0.34% hits. AID 1950; in the data active = inhibition above about 28%
dFosB activator: mouse delta FosB homodimer activation; P13346; purified delta FosB, TAMRA-CDK5 oligo fluorescence polarization; percent of positive-control signal above neutral wells; activation, % at 25 µM; 340,000 compounds, 0.99% hits; AID 493131;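 active = mean activation above about 17%, with every replicate also reaching it, limit read from the data, passing the limit was not always enough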
Target sequence (P13346 whole entry, looked up): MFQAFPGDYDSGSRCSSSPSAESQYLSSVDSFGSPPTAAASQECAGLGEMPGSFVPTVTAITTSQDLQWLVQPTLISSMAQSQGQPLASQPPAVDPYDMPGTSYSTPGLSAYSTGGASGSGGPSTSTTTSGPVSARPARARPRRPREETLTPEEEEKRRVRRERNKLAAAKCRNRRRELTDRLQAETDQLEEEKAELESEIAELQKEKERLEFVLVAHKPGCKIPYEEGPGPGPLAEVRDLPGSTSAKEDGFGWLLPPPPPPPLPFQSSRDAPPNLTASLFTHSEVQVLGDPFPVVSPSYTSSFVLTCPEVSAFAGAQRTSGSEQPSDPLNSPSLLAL
ZTA DNA inh: counter-screen for EBNA-1 inhibitors: inhibitors of Epstein-Barr virus ZTA; P03206; ZTA-DNA binding, fluorescence polarization; inhibition, % at 11 µM; 320,000 compounds, 0.15% hits; in the data active = inhibition above about 33%
Target sequence (P03206 whole entry, looked up): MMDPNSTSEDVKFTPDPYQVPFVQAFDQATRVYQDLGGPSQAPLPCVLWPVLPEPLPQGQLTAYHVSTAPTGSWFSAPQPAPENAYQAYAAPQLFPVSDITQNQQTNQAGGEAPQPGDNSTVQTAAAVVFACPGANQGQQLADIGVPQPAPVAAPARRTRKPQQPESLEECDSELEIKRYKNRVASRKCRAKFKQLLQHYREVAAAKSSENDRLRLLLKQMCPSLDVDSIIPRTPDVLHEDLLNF
PolyA inhibitor: blocks polyadenylation in yeast reporter cells; activity score, % at 12 µM; S. cerevisiae SKY197-pL101 polyadenylation reporter, beta-gal luminescence; efflux-impaired pdr1/pdr3 knockout yeast; score 100 = 6 SD above DMSO; 300,000 compounds, 0.02% hits;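 active = lowest replicate activity score at least 50, where 100 means six control SD above control mean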;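 note: yeast exposed to compound for 9 h at 30 °C; higher score means more reporter readthrough which indicates perturbed polyadenylation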
NALP1 yeast inh: NALP1 inhibition. inhibition, % at 10 µM. S. cerevisiae NALP1/ASC/caspase-1 growth, X-gal OD620, 72 h. AID 2071. 280,000 compounds, 0.61% hits; in the data active = inhibition mostly above about 24%, no sharp cut-off; inactive = mostly below about 32%
An asterisk follows results filed as active; . = not tested or not shown.

SMILES | NLRP3 yeast inh | EBNA-1 inhibitor | dFosB activator | ZTA DNA inh | PolyA inhibitor | NALP1 yeast inh
COCCn1c(SCC(=O)Nc2ccc(S(=O)(=O)N(C)C)cc2)nc2ccccc21 | -3 | 16 | -2 | 10 | 12 | 38*
CC(=O)c1cc(-c2ccccc2)n(CC(=O)Nc2cc(C)cc(C)c2)c1C | 9 | 23 | 33* | -2 | 7 | 35
Cc1ccc(NC(=S)Nc2cc(C(=O)O)ccc2N2CC3CC(C2)c2cccc(=O)n2C3)cc1C (centres undefined) | 21 | 4 | -11 | -6 | -11 | 37*
Cc1csc(NC(=O)c2c(O)c3c(n(CC(C)C)c2=O)CCCC3)n1 | -12 | -5 | -11 | -2 | -4 | 31*
CC(C)[n+]1ccn(C2=C([O-])c3ccccc3C(=O)/C2=N\S(=O)(=O)c2ccccc2)c1 | 12 | -3 | 3 | -12 | 16 | 36*
CCOC(=O)CN(Cc1ccccc1)C(=O)OC(C)(C)C | 43 | 8 | . | 15 | 0 | 17
CCc1ccc(NC(=O)COC(=O)CN2C(=O)COc3ccccc32)cc1 | 4 | 5 | -1 | -15 | -5 | 41*
CC(C)(C)C(=O)Nc1cc(S(=O)(=O)Nc2ccc(Cl)cc2)ccc1Cl | 14 | -3 | -11 | 6 | -2 | 38
N#C/C(=C\c1ccc(F)c(F)c1)C(=O)NC1CCCCC1 | 3 | -2 | 1 | -4 | -7 | 60*
O=C(NCC1OCCc2ccccc21)c1ccc(NC(=O)c2ccc(Cl)cc2)cc1 (centres undefined) | 15 | 32* | -6 | 1 | 13 | 23
COc1ccc(S(=O)(=O)NCC2CCCN(Cc3ccc(C)o3)C2)cc1 (centres undefined) | -9 | -19 | -3 | -8 | 11 | 33*
CC12CCC(=O)N1C(C(=O)NCCN1C(=O)S/C(=C\c3ccc(F)cc3)C1=O)CS2 (centres undefined) | 0 | -1 | -13 | 10 | -1 | .
CCc1noc(C)c1C(=O)Nc1cc(Cl)ccc1N1CCOCC1 | 7 | 7 | -1 | 15 | 4 | .
CC(C)CC1Nc2ncnc(N3CCN(c4ccccc4)CC3)c2N(Cc2ccccc2)C1=O (centres undefined) | 8 | -2 | 2 | 8 | 84* | .
O=S(=O)(Nc1nccs1)c1ccc(F)cc1 | 7 | -3 | 1 | -6 | 2 | 27*
CC(=O)Nc1ccc(C(=O)COC(=O)C2CC2C)c(F)c1 (centres undefined) | -4 | . | 2 | . | . | .
COc1ccc(N2CCN(C3=CC(=O)N(c4cccc(Cl)c4)C3=O)CC2)cc1 | 20 | 1 | 6 | 15 | 16 | 24*
C/C=C/COC(=O)c1[nH]c2c(c1C)C(=O)CC(c1ccc(N(C)C)cc1)C2 (centres undefined) | 32 | 3 | 85* | -1 | 2 | .
CC(=O)Nc1ccc(C(=O)c2ccccc2)cc1 | 22 | -2 | -5 | -11 | -6 | 17
CC1CN(c2ccc([N+](=O)[O-])c(NCCOc3ccccc3)c2)CC(C)N1 (centres undefined) | 19 | -13 | 3 | 0 | -8 | 6
O=C(OCC(=O)N(CCc1ccccc1)Cc1ccccc1)c1ccc(F)c(S(=O)(=O)N2CCOCC2)c1 | . | . | -4 | . | . | .
Cn1c(-c2c(N)n(CCCc3ccccc3)c3nc4ccccc4nc23)nc2ccccc21 | . | . | -12 | . | 7 | 41*
Cc1cc(NS(=O)(=O)c2ccc(NC(=O)/C=C/c3ccco3)cc2)nc(C)n1 | 15 | -4 | 3 | 8 | 14 | 38*
COc1ccc2c(C)cc(SCC(=O)NC3CCCC3)nc2c1 | 48 | . | -10 | . | . | .
COCCCN(C(=O)CCSc1ccc(F)cc1)c1c(N)n(Cc2ccccc2)c(=O)[nH]c1=O | 4 | -1 | -2 | -10 | 12 | .
SMILES | NLRP3 yeast inh | EBNA-1 inhibitor | dFosB activator | ZTA DNA inh | PolyA inhibitor | NALP1 yeast inh
Cc1ncoc1C(=O)N1CCCC(N2CCN(c3ccccc3F)CC2)C1 (centres undefined) | 11 | -6 | -2 | -14 | 2 | 5
Cc1ccccc1-n1nc(C(=O)c2cccs2)cc(-c2nc3ccccc3[nH]2)c1=N | 5 | 2 | 14 | 21 | -11 | -7
CC1CCCCC1NC(=O)C1CCN(S(=O)(=O)c2ccc3c(c2)CCC(=O)N3)CC1 (centres undefined) | 10 | 8 | -7 | -6 | 0 | 32*
Cc1cc(C)c2oc(C(=O)Nc3ccc(S(=O)(=O)Nc4nccs4)cc3)cc(=O)c2c1 | 7 | -3 | 2 | 2 | -11 | .
CCn1ncc(S(=O)(=O)Nc2cc(Cl)ccc2C)c1C | 14 | 9 | 1 | 1 | 3 | 5
CC(=O)c1cccc(N(CC(=O)NC2CCCCC2)C(=O)CCC(=O)Nc2nc(C)cs2)c1 | 7 | 10 | -3 | 7 | 7 | -10
Cc1cccc(Nc2nc(N)c([N+](=O)[O-])c(N3CCCC(C)C3)n2)c1 (centres undefined) | 10 | -12 | 45* | -26 | -26 | 33
O=C(Cn1ncc2c([nH]c3ccccc32)c1=O)Nc1cccnc1 | -2 | 11 | 5 | 6 | 27 | 1
CC(C)c1ccc(N2C(=NC(=O)C3CCCO3)SC3CS(=O)(=O)CC32)cc1 (centres undefined) | 13 | -17 | -9 | -12 | 3 | 1
Cc1cc(SCC(=O)NCC(c2cccs2)N2CCOCC2)c(C)cc1Br (centres undefined) | 1 | -8 | 0 | 6 | 24 | .
Cc1cc(S(=O)(=O)Nc2ccc(C(=O)NCC(c3ccccc3)N(C)C)cc2)ccc1F (centres undefined) | 8 | -6 | -11 | 6 | 18 | 29*
O=C(c1ccc(Cl)cc1)N1CCCC(C(=O)N2CCN(c3ccccc3)CC2)C1 (centres undefined) | 3 | 2 | . | 0 | 15 | 44*
COc1cc(CNc2ccc(N3CCCC3)cc2)ccc1OCc1ccccc1F | . | 65* | 1 | 79* | . | 39
CCOC(=O)c1c(NC(=O)CN2C(=O)C(=O)N(C(C)C)C2=O)sc(C)c1CC | 14 | . | -19 | 6 | . | .
C#CCOCCOCCOCCNc1nc(N2CCN(C(=O)[C@H](Cc3ccc(O)cc3)n3cc([C@@H](N)C(C)CC)nn3)CC2)nc(N2CCN(C(=O)[C@H](Cc3cc4ccccc4[nH]3)n3cc([C@@H](N)CC(C)C)nn3)CC2)n1 (some centres undefined) | 15 | 3 | . | 9 | -8 | 7
CCCN(CC(=O)Nc1cc(Cl)ccc1Cl)C(=O)c1ccc2n[nH]nc2c1 | -2 | . | -4 | -5 | . | .
Cc1ccc(OCC(=O)Nc2ccncc2)c(C)c1 | 16 | -5 | -1 | -5 | -3 | 26
Cc1ccc(N/N=C(\C#N)C(=O)c2ccsc2)cc1 | 43 | -7 | 2 | -3 | -12 | -2
Cc1cccc(CSCCNC(=O)CSCc2ccc([N+](=O)[O-])cc2)c1 | 15 | 3 | -7 | -9 | 7 | 21
